Experimental findings from PubChem BioAssay AID652058 (Broad Institute, 2013) are described below.

The whole screen tested about 1,200 compounds, of which about 870 (72%) were called active. Not shown: some 3% with an inconclusive outcome. So high a share suggests a set chosen from earlier hits. A selection follows. Measured potencies and affinities stand elsewhere. Values without a mark were called inactive.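 The calls were made as follows: active = every test run fits a falling curve whose half-maximal concentration is at most twice the top valid dose; inconclusive = runs disagree, or flat 30 to 70% inhibition, or poor fit; inactive = every run inactive: flat, rising or weaker potency.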

A short description of the assay: ZM109 Env clade C HIV-1 fusion inhibitors, dose response, HeLa effector, CEM target cells, luciferase, cherry-pick (AID 652058). The settings on record: HeLa Env/CEM cell fusion, 16-24 h; series mostly up to 35 µM.
Regarding `CCCNC(=O)C[C@@H]1C[C@H]2c3cc(NC(=O)c4cccnc4)ccc3O[C@H]2[C@H](CO)O1`, the activity change, negative = inhibition entry is “inactive”.
Turning to `Cc1cccc(C)c1N(CC(O)Cn1c2ccccc2c2ccccc21)S(C)(=O)=O` (stereo not drawn), the activity change, negative = inhibition result was “inactive”.
Turning to `CCNC(=O)C[C@@H]1CC[C@@H]2[C@H](COC[C@@H](O)CN2C(=O)c2ccccn2)O1`, the activity change, negative = inhibition result was “inactive”.
As to `CS(=O)(=O)N1CCc2cc(-c3csc(NC(=O)Cc4cccs4)n3)ccc21`, the activity change, negative = inhibition entry is “inactive”.
Next, `O=C(Nc1nc(-c2ccc3c(c2)OCO3)cs1)c1ccncc1`: “inactive”.
As for `CCOC(=O)[C@@H]1[C@H]2COc3cc(OC)ccc3[C@H]2N2C(=O)N(c3cccc(F)c3)C(=O)[C@@]12C`, the activity change, negative = inhibition entry was “inactive”.
`COc1ccccc1CNC(=O)C[C@H]1C[C@@H]2c3cc(NC(=O)c4cccnc4)ccc3O[C@@H]2[C@@H](CO)O1`: the activity change, negative = inhibition entry is “inactive”.
Next, `O=C(C[C@@H]1C[C@@H]2c3cc(NC(=O)c4ccc5c(c4)OCO5)ccc3O[C@@H]2[C@@H](CO)O1)NCc1ccc(Oc2ccccc2)cc1`: “inactive”.
As to `O=C(C[C@@H]1C[C@@H]2c3cc(NS(=O)(=O)c4ccc(F)cc4)ccc3O[C@@H]2[C@H](CO)O1)NCc1ccccc1F`, the activity change, negative = inhibition entry was “inactive”.
With `O=C(C[C@@H]1C[C@@H]2c3cc(NC(=O)Nc4ccccc4)ccc3O[C@@H]2[C@@H](CO)O1)NCc1ccccc1`, the activity change, negative = inhibition result was “inactive”.
With `COC(=O)Cn1cnc2c(Cl)nc(F)nc21`, the activity change, negative = inhibition entry was “inactive”.
As to `CCCNC(=O)C[C@@H]1C[C@@H]2c3cc(NC(=O)Cc4ccncc4)ccc3O[C@@H]2[C@H](CO)O1`, the activity change, negative = inhibition result was “inactive”.
Take `O=C(C[C@H]1C[C@H]2c3cc(NC(=O)C4CCC4)ccc3O[C@H]2[C@@H](CO)O1)NCc1ccc2c(c1)OCO2`: the activity change, negative = inhibition result was “inactive”.
Regarding `CN(C)C(=O)C[C@@H]1C[C@@H]2c3cc(NS(=O)(=O)c4ccc(F)cc4)ccc3O[C@@H]2[C@@H](CO)O1`, the activity change, negative = inhibition result is “inactive”.
Consider `CN(C)C(=O)C[C@@H]1C[C@H]2c3cc(NS(=O)(=O)c4ccc(F)cc4)ccc3O[C@H]2[C@H](CO)O1`, for which the activity change, negative = inhibition result was “inactive”.
As for `O=C(C[C@@H]1C[C@H]2c3cc(NC(=O)C4CCC4)ccc3O[C@H]2[C@H](CO)O1)NCC(F)(F)F`, the activity change, negative = inhibition entry is “inactive”.
For `O=C(C[C@H]1C[C@@H]2c3cc(NC(=O)C4CCOCC4)ccc3O[C@@H]2[C@H](CO)O1)NCc1ccccc1`, the activity change, negative = inhibition result is “inactive”.
Consider `CCCNC(=O)C[C@@H]1C[C@@H]2c3cc(NC(=O)CN(C)C)ccc3O[C@@H]2[C@H](CO)O1`, for which the activity change, negative = inhibition result is “inactive”.
Turning to `CC(=O)OC1c2ccccc2C(=O)N1c1ccccc1C` (stereo not drawn), the activity change, negative = inhibition entry was “inactive”.
Consider `O=C(COC(=O)c1cccc(S(=O)(=O)N2CCOCC2)c1)NCc1ccccc1`, for which the activity change, negative = inhibition result is “inactive”.
As for `Cc1ccc(S(=O)(=O)N(C)c2ccc(C(=O)N3CCN(Cc4ccc5c(c4)OCO5)CC3)cc2)cc1`, the activity change, negative = inhibition entry was “inactive”.
In the case of `c1ccc(CSc2nnc([C@@H]3CCCN3)o2)cc1` it was “inactive”; in that of `Cc1nnc(SC(=O)N2c3ccccc3Sc3ccccc32)s1`, “inactive”.
For the molecule `Cc1ccccc1-n1c(=O)c2ccccc2n2cnnc12`, the activity change, negative = inhibition entry was “inactive”.
Consider `O=c1c2ccccc2nnn1CSc1nnc(COc2ccc(Cl)cc2)n1Cc1ccco1`, for which the activity change, negative = inhibition entry is “inactive”.
As for `O=C(CNC(=O)c1cccc(-n2cccc2)c1)Nc1ccccc1Br`, the activity change, negative = inhibition result was “inactive”.
Next, `Cc1ccc(S(=O)(=O)N[C@@H]2CC[C@H](CCNC(=O)c3ccccc3F)O[C@H]2CO)cc1`: “inactive”; `COc1cccc(S(=O)(=O)N[C@H]2CC[C@@H](CCN)O[C@@H]2CO)c1`: “inactive”; `COc1ccccc1S(=O)(=O)N[C@H]1CC[C@H](CC(=O)N2CCN(C)CC2)O[C@H]1CO`: “inactive”.
For the molecule `O=C(NCC[C@@H]1CC[C@@H](NS(=O)(=O)c2ccccc2F)[C@@H](CO)O1)c1ccc(F)cc1`, the activity change, negative = inhibition result was “inactive”.
As to `COc1cc(-c2cc(OC)c(O)c(OC)c2)cc(OC)c1O`, the activity change, negative = inhibition entry is “inactive”.
As to `Cc1ccc(C2Oc3ccccc3C3=C2C(c2cccs2)n2ncnc2N3)cc1` (stereo not drawn), the activity change, negative = inhibition result is “inactive”.
In the case of `O=C(CN1CCCN(Cc2ccc(F)cc2Cl)C1=O)NC1CCCCCCC1`, the activity change, negative = inhibition entry is “inactive”.
In the case of `O=C(NCCCN1CCc2ccccc2C1)Nc1ccc(Cl)cc1` it was “inactive”.
Take `CCN(CC)S(=O)(=O)c1cccc(S(=O)(=O)c2cccc(S(=O)(=O)N(CC)CC)c2)c1`: the activity change, negative = inhibition entry is “inactive”.
Turning to `CS(=O)(=O)N(Cc1ccc(Cl)cc1)c1ccc(C(=O)NCCC2=CCCCC2)cc1`, the activity change, negative = inhibition result is “inactive”.
Take `CCCNC(=O)C[C@H]1C[C@H]2c3cc(NC(=O)Cc4ccncc4)ccc3O[C@H]2[C@H](CO)O1`: the activity change, negative = inhibition entry was “inactive”.
In the case of `COc1ccc2c3c([nH]c2c1)[C@H](CO)N(C(=O)Nc1cccc(F)c1)CC31CCN(S(=O)(=O)c2ccccc2)CC1`, the activity change, negative = inhibition entry was “inactive”.
As for `CCCCOc1ccc(S(=O)(=O)Nc2cccnc2)cc1`, the activity change, negative = inhibition result is “inactive”.
Next, `COc1ccc(S(=O)(=O)N[C@@H]2CC[C@@H](CC(=O)NCCc3ccncc3)O[C@@H]2CO)cc1`: “inactive”; `CC(=O)c1ccc(S(=O)(=O)N2CCN(c3nc4c(C)c(C)ccc4cc3C#N)CC2)cc1`: “inactive”; `O=C(Nc1nc2ccccc2[nH]1)c1ccccc1F`: “inactive”.
With `O=C(COc1ccc(-n2cnnn2)cc1)Nc1ccc(F)c(F)c1`, the activity change, negative = inhibition entry is “inactive”.
On to `Cc1ccc(NC(=O)c2ccc(OCC3CCCO3)cc2)cc1Cl` (stereo not drawn), for which the activity change, negative = inhibition result is “inactive”.
In the case of `COC(=O)[C@H](Cc1ccccc1)NC(=O)Cn1cnc(C(=O)Nc2ccc(C)c(C)c2)n1`, the activity change, negative = inhibition result was “inactive”.
Regarding `Cc1ccc(NC(=O)c2ccc(CN3CCc4ccccc4C3)cc2)cc1`, the activity change, negative = inhibition result was “inactive”.
Turning to `Cn1c(CN2CCCCC2)nc2cc(NC(=O)c3ccc(Cl)cc3)ccc21`, the activity change, negative = inhibition entry is “inactive”.
On to `O=C(Nc1ccc(Cl)cc1)Nc1cccc(C(=O)O)c1`, for which the activity change, negative = inhibition result is “inactive”.
